For ten compounds, Potency results are on record in PubChem BioAssay (Tox21).

The nature of experiment [1]: Caspase-3/7 induction in CHO-K1 cells by small molecules, qHTS assay (AID 1346980). Also: nearly all actives have a fitted effect of over 15% in size. The gist of the method:
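Wild-type cells were seeded at 1,500 per well and settled 5 hr at 37 C, 5% CO2, then exposed to DMSO-dissolved compounds for 17 hr. Caspase-Glo 3/7 reagent was added, and luminescence was read after 30min at room temperature.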

Experiment [2] concerns the target Nuclear receptor subfamily 1 group I member 2 (Homo sapiens) (UniProt O75469). The experiment can be described thus: Human pregnane X receptor (PXR) small molecule agonists, qHTS assay (AID 1346982). Also: nearly all actives have a fitted effect of over 35% in size. Also: potency is read from the fitted curve at half-maximal effect. The method in brief:
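Agonist mode qHTS: PXR-Luc HepG2 cells plated 5 hr before DMSO-dissolved compounds were pinned in, cultured 24 hr at 37 C, 5% CO2; ONE-Glo luminescence readout.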

Experiment [3] has as its target Cytochrome P450 2D6 (Homo sapiens) (UniProt P10635). The experiment can be described thus: Cytochrome P450 Family 2 Subfamily D Member 6 (CYP2D6) small molecule antagonists: luciferase reporter qHTS assay (AID 1671196). Also: nearly all actives have a fitted effect of over 50% in size. Also: potency is read from the fitted curve at half-maximal effect. The gist of the method: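 P450-Glo format: CYP2D6 converts a proluciferin substrate to luciferin in an NADPH-driven reaction lasting 1 h at room temperature. Light output, proportional to CYP2D6 activity, reflects interference by test chemicals.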

Experiment [4] concerns the target Cytochrome P450 2C19 (Homo sapiens) (UniProt P33261). The experiment can be described thus: Cytochrome P450 Family 2 Subfamily C Member 19 (CYP2C19) small molecule antagonists: luciferase reporter qHTS assay (AID 1671197). Also: nearly all actives have a fitted effect of over 65% in size. Also: potency is read from the fitted curve at half-maximal effect. The gist of the method:
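Quantitative high-throughput screen of the Tox21 library using CYP2C19 with proluciferin substrate. Reaction: NADPH regeneration, 37C, 1 h, after 10 min compound preincubation at room temperature. Readout: luminescence.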

The target in experiment [5] is Cytochrome P450 3A4 (Homo sapiens) (UniProt P08684). The experiment can be described thus: Cytochrome P450 Family 3 Subfamily A Member 4 (CYP3A4) small molecule antagonists: luciferase reporter qHTS assay (AID 1671201). Also: nearly all actives have a fitted effect of over 50% in size. Also: potency is read from the fitted curve at half-maximal effect. The method in brief:
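P450-Glo CYP3A4 luminescent assay: compounds preincubated 10 min at room temperature with enzyme and proluciferin substrate, NADPH regeneration added, 1 h room-temperature reaction, stopped with luciferin detection reagent; luminescence read after 20 min. Ketoconazole positive control.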

Experiment [6] addresses Cytochrome P450 2C9 (Homo sapiens) (UniProt P11712). The experiment in a line: Cytochrome P450 Family 2 Subfamily C Member 9 (CYP2C9) small molecule antagonists: luciferase reporter qHTS assay (AID 1671198). Also: nearly all actives have a fitted effect of over 50% in size. Also: potency is read from the fitted curve at half-maximal effect. The method in brief: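 CYP2C9 activity was measured with a P450-Glo proluciferin substrate. Enzyme–substrate mix was held with compound for 10 min at room temperature, then NADPH regeneration solution was added for 1 h at 37C. Luciferin product was read as luminescence.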

Experiment [7] deals with Cytochrome P450 1A2 (Homo sapiens) (UniProt P05177). The experiment in a line: Cytochrome P450 Family 1 Subfamily A Member 2 (CYP1A2) small molecule antagonists: luciferase reporter qHTS assay (AID 1671199). Also: nearly all actives have a fitted effect of over 50% in size. Also: potency is read from the fitted curve at half-maximal effect. The method in brief:
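Inhibition of CYP1A2 conversion of proluciferin to luciferin, detected by luminescence. Reaction run 1 h at room temperature with NADPH regeneration after brief compound preincubation.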

The target in experiment [8] is Voltage-gated inwardly rectifying potassium channel KCNH2 (Homo sapiens) (UniProt Q12809). The experiment in a line: Human Ether-a-go-go-Related Gene (hERG) channel small molecule antagonists: fluorescence cell-based qHTS assay (AID 1671200). The method in brief:
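hERG-U2OS cells plated overnight at 37 C, loaded with FluxOR II dye 1 h at RT in dark; after 10 min, thallium stimulus added. Fluorescence (480/540 nm) read kinetically for 2 min at 1 s intervals.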

Molecules are shown by their SMILES. Records with an inconclusive call do not appear. Activity calls are given as the source filed them. Calls follow the shape of the dose curve; as a rule, active = well fitted curve in the direction sought with a large enough effect in the repeat runs; inconclusive = weak or mixed curves; inactive = no such curve, though single readings can be large; an effect the other way counts as inactive or inconclusive.

Chain of Nuclear receptor subfamily 1 group I member 2 (Homo sapiens) (O75469 whole entry, looked up): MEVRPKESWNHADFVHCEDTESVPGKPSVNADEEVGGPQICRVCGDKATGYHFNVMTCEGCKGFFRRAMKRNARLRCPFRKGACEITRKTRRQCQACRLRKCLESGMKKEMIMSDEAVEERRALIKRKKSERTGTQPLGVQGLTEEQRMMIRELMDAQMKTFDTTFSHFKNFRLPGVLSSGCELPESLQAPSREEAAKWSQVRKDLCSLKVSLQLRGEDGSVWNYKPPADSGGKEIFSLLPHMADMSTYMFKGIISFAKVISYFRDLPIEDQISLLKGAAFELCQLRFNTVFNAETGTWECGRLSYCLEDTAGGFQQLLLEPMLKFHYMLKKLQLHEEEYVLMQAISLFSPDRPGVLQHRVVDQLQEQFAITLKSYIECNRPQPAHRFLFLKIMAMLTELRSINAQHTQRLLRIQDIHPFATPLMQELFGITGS
Chain of Cytochrome P450 2D6 (Homo sapiens) (P10635 whole entry, looked up): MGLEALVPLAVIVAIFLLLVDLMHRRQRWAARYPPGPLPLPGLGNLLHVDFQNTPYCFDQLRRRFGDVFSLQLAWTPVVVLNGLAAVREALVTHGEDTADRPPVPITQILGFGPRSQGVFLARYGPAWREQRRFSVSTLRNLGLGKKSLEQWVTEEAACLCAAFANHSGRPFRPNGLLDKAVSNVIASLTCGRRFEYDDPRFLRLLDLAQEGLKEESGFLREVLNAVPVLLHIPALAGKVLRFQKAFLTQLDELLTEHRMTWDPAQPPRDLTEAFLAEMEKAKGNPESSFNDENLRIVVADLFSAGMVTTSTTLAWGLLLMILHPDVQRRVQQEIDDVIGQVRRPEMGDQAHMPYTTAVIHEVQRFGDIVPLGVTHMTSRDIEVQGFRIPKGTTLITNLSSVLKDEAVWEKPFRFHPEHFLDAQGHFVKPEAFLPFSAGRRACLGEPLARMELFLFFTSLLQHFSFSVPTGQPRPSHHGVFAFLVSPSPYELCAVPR
Chain of Cytochrome P450 1A2 (Homo sapiens) (P05177 whole entry, looked up): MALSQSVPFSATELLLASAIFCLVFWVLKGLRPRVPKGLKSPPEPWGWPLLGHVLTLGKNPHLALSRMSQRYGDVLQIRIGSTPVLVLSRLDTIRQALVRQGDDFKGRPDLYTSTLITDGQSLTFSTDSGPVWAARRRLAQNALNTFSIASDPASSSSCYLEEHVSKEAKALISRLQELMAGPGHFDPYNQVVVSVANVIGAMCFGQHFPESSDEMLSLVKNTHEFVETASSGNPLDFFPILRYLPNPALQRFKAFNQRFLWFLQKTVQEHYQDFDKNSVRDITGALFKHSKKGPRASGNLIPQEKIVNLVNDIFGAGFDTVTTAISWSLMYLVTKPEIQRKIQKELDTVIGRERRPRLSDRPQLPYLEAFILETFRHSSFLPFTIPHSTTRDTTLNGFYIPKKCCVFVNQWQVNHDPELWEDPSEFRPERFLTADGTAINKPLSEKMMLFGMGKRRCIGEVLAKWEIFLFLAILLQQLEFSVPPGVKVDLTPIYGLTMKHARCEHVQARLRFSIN
Chain of Cytochrome P450 2C19 (Homo sapiens) (P33261 whole entry, looked up): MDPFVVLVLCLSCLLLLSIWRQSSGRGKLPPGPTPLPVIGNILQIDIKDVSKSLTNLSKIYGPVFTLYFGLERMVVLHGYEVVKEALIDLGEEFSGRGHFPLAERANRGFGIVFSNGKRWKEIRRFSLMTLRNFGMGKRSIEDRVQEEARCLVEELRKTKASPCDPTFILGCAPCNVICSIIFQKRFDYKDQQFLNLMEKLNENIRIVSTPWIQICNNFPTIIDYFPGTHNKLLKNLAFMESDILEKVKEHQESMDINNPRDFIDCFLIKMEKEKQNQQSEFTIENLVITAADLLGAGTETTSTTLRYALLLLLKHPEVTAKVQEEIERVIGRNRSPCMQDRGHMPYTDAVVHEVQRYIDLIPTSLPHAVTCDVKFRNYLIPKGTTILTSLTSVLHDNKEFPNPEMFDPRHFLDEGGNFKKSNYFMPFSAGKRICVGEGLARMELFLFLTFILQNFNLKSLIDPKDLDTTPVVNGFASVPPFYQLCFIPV
Chain of Cytochrome P450 3A4 (Homo sapiens) (P08684 whole entry, looked up): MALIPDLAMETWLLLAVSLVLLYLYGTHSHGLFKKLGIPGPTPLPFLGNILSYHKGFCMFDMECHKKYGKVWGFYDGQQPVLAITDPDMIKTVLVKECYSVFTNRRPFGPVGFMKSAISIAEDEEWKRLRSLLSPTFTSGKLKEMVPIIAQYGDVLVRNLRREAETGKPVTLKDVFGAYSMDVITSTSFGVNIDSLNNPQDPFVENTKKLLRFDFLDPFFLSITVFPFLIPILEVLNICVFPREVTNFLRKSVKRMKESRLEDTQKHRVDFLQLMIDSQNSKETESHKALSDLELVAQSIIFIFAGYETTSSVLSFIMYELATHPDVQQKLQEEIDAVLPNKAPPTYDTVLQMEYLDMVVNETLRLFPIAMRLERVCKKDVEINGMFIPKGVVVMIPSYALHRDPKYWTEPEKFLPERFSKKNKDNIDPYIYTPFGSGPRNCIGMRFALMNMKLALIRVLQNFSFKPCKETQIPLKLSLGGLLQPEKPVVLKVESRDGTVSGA
Chain of Cytochrome P450 2C9 (Homo sapiens) (P11712 whole entry, looked up): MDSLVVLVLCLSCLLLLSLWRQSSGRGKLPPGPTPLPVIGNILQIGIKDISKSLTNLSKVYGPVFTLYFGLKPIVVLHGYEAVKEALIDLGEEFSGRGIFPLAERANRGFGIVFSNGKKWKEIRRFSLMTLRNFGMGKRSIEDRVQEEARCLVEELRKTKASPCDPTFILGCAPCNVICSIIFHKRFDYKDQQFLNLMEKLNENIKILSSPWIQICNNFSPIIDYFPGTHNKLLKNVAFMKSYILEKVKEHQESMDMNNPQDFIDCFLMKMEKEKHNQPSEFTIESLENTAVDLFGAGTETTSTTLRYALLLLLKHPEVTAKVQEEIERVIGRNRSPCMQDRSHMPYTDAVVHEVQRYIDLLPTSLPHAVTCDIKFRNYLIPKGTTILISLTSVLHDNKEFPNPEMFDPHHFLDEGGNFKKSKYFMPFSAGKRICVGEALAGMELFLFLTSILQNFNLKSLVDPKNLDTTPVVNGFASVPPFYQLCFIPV
Chain of Voltage-gated inwardly rectifying potassium channel KCNH2 (Homo sapiens) (Q12809 whole entry, looked up): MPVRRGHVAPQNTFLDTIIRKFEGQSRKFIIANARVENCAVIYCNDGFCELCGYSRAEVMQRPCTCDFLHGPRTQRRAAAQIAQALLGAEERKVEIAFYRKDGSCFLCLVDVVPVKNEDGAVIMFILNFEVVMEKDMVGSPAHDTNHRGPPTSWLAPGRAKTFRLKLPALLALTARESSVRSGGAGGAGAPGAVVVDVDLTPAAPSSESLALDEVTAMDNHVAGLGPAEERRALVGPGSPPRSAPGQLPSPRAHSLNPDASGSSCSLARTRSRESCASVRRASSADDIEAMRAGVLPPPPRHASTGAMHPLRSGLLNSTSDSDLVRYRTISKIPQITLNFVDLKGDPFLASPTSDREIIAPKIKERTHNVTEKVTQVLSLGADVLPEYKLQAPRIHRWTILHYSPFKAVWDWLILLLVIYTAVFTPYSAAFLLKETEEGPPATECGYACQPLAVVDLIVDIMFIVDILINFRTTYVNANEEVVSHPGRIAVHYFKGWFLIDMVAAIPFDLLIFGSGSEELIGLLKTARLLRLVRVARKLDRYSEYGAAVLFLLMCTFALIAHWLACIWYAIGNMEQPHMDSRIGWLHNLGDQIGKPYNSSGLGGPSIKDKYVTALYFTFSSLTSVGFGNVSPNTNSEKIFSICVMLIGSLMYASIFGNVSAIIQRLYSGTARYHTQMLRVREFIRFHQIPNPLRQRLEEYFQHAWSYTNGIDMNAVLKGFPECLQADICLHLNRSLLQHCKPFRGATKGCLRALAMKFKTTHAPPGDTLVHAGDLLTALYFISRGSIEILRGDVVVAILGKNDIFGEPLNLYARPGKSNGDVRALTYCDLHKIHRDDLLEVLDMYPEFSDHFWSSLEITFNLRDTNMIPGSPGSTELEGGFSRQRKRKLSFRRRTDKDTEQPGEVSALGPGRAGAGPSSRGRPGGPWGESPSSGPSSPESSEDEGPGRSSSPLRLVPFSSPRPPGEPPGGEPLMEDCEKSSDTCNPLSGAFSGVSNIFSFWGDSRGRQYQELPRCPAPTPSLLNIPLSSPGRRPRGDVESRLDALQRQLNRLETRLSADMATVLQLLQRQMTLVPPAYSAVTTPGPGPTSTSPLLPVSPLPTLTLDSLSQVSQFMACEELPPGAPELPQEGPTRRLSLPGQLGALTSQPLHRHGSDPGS

For `O=c1cc[nH]cc1`, the Potency result in experiment [1], in experiment [2], in experiment [3], in experiment [4] and in experiment [5] was “inactive” throughout.
On to `CSc1nnc(C(C)(C)C)c(=O)[nH]1`, for which the Potency result in experiment [1], in experiment [2], in experiment [4], in experiment [7], in experiment [8] and in experiment [5] was “inactive” in each case. Besides, the Potency in experiment [6] is 35.6 µM (active).
For the compound `CC(CC(C)(C)C)CC(C)(C)CC(C)(C)C` (stereo not given), the Potency entry in experiment [1], in experiment [2], in experiment [3], in experiment [4], in experiment [6] and in experiment [7] was “inactive” each time. The Potency entry in experiment [5] is “inactive”.
Regarding `CCCCCCCCCCCCCCCCCCNC(=O)OC1CCN(C(=O)OC[C@H](COC(=O)N(Cc2cccc[n+]2CC)C(=O)c2ccccc2OC)OC)CC1`, the Potency result in experiment [1] and in experiment [2] was “inactive” each time. Also, the Potency in experiment [3] was 27.5 µM (active); in experiment [4], 43.6 µM (active); in experiment [6] it was 30.9 µM (active).
As to `CC1(C)[C@H]2CC[C@]1(C)C(=O)C2`, the Potency entry in experiment [1], in experiment [2], in experiment [3], in experiment [4], in experiment [7] and in experiment [5] was “inactive” each time.
For the compound `O=C1C=CC(=O)N1c1cccc(N2C(=O)C=CC2=O)c1`, the Potency result in experiment [1], in experiment [2] and in experiment [5] was “inactive” each time. For the same compound, the Potency in experiment [3] is 71 µM (active); in experiment [4], 7.1 µM (active); in experiment [6], 6.33 µM (active); in experiment [7], 15.9 µM (active).
For the compound `CCOC=C(C(=O)OCC)C(=O)OCC`, the Potency entry in experiment [1], in experiment [2], in experiment [3], in experiment [4], in experiment [7] and in experiment [8] was “inactive” throughout. Further, the Potency result in experiment [5] was “inactive”.
As to `O=C1OC(O)C(C(Cl)Cl)=C1Cl` (stereo not given), the Potency entry in experiment [1], in experiment [3], in experiment [4], in experiment [6], in experiment [7] and in experiment [8] was “inactive” each time. Also, the Potency entry in experiment [5] is “inactive”. Besides, the Potency in experiment [2] was 22.4 µM (active).
On to `CCOc1ccc([N+](=O)[O-])cc1`, for which the Potency result in experiment [1] and in experiment [2] was “inactive” each time. Further, the Potency in experiment [3] is 80.9 µM (active); in experiment [4], 8.09 µM (active); in experiment [7], 32.2 µM (active); in experiment [5], 72.1 µM (active).
Consider `CN1CCN(C)CC1`, for which the Potency result in experiment [1], in experiment [2], in experiment [3], in experiment [4], in experiment [7] and in experiment [8] was “inactive” throughout. Besides, the Potency entry in experiment [5] is “inactive”.
